In all, about 290,000 compounds went through this assay and about 400 (0.14%) were called active. Shown is part of a subset that was picked to be rich in actives. Values without a mark were called inactive. Rule as the data show it: active = inhibition above about 12%; inactive = the rest.

This assay addresses Replicase polyprotein 1ab (Severe acute respiratory syndrome coronavirus) (UniProt P0C6X7). Kind of assay: SARS-CoV 3CLpro protease inhibitors, primary screen, biochemical, quenched FRET (AID 1706). The conditions noted are these: recombinant SARS-CoV 3CLpro, quenched FRET peptide cleavage; at 6 µM; stronger effect = higher value.
Turning to `O=C(Nc1ccc(Cl)c(Cl)c1)c1ccccc1NC(=O)C1CC=CCC1C(=O)O` (stereo not drawn), the inhibition (in general, the relative decrease from the control value, in per cent) is 4.04%.

Turning to `CC(=O)c1ccc(S(=O)(=O)N2CCC(Oc3ccc(-n4cnnn4)cc3)CC2)cc1`, the inhibition was -1.99%.

In the case of `Cc1ccc(NS(=O)(=O)c2ccc3c(c2)oc(=O)n3C)c(C)c1`, the inhibition is 8.19%.

Take `COC(=O)c1ccc(COC(=O)c2cnc(Cl)c(Cl)c2)cc1`: the inhibition was 7.32%.

Turning to `COc1ccc(NC(=O)CSc2nncc(=O)n2N)cc1OC`, the inhibition was -1.55%.

`Cc1coc2c1c(C)cc1oc(=O)c(CC(=O)NCC(=O)N[C@H](C(=O)O)C(C)C)c(C)c12`: the inhibition is 2.83%.

On to `CC(C)CCn1cnc2c1c(=O)n(CC(=O)NC(N)=O)c(=O)n2Cc1ccccc1`, for which the inhibition is 2.02%.

Take `Cc1cccc(N2C(=O)N3[C@H](c4ccc(F)cc4)[C@@H]4C(=O)N(C5CCCCC5)C(=O)[C@@H]4[C@]3(Cc3ccccc3)C2=O)c1`: the inhibition was 9.1%.

In the case of `COC(=O)COc1cccc2c(=O)n(CC(=O)NCCc3ccc(OC)c(OC)c3)ccc12`, the inhibition was 4.26%.

As to `Cc1cc(C)cc(NS(=O)(=O)Cc2ccccc2)c1`, the inhibition is -7.45%.

`COC(=O)C1=CN(c2ccc(F)c(F)c2)C=C(C(=O)OC)C1c1ccc([N+](=O)[O-])cc1`: the inhibition is 1.13%.

Consider `Cc1cccc2c1N(CCOc1ccccc1)C(=O)C2=O`, for which the inhibition is 17.8% (active).

In the case of `Cc1ccc(S(=O)(=O)N2CC(C)N(S(C)(=O)=O)C2)cc1` (stereo not drawn), the inhibition is -3.38%.

Regarding `CC1CCN(Cc2nc3c(c(=O)n(C)c(=O)n3C)n2CCc2ccccc2)CC1`, the inhibition is 0.08%.

With `O=C(CN1CCC(NC(=O)Nc2ccccc2)CC1)Nc1cccc([N+](=O)[O-])c1`, the inhibition is -2.45%.

On to `COc1ccc(NC(C(=O)Nc2cccc(C(C)=O)c2)c2ccccc2)cc1` (stereo not drawn), for which the inhibition was 1.08%.

With `COc1ccccc1/C=C/C(=O)NC(=S)N1CCOCC1`, the inhibition was 2.02%.

Turning to `COc1ccc(C(C(=O)NCC2CCCO2)N(C(=O)Cn2nnc3ccccc32)c2ccc(NC(C)=O)cc2)cc1OC` (stereo not drawn), the inhibition was 11.5%.

Regarding `Cc1cccc(C(=O)Nc2nnc(Cc3c[nH]c4ccccc34)s2)c1`, the inhibition was 13.4% (active).

Consider `O=C(NCCCN1CCCCC1)C1CC(=O)N(CCc2ccccc2)C1` (stereo not drawn), for which the inhibition was -1.63%.

As to `Cc1ccc(-c2nc(-c3cccnc3)sc2CC(=O)Nc2ccc(C)c(Cl)c2)cc1`, the inhibition is -0.63%.

With `COc1ccc2cc(CCl)c(Cl)nc2c1`, the inhibition is -3.78%.

In the case of `COc1ccc(/C=C(\C#N)c2c[nH]c3ccccc23)cc1`, the inhibition is 14.6% (active).

In the case of `O=C(/C=C/c1ccc(F)cc1)Nc1cccc(S(=O)(=O)Nc2cccc(C(F)(F)F)c2)c1`, the inhibition is 5.74%.

For `Cc1c(C(=O)NCCN2CCOCC2)sc2nc(-c3ccc(F)cc3)cn12`, the inhibition was 3.35%.

On to `CN(C)S(=O)(=O)c1cccc(C(=O)OCC(=O)N2CCCC2=O)c1`, for which the inhibition was 0.39%.

In the case of `CC(=O)N1CCN(C(=O)C2(NC(=O)Nc3ccc(C)cc3)CCCCC2)CC1`, the inhibition was -11.2%.

For the compound `CCOc1ccc(-c2n[nH]c(C)c2-c2ccccn2)c(O)c1`, the inhibition was 3.95%.

Consider `CCc1ccc(-n2c(SCc3cc(=O)n4cc(Br)ccc4n3)nc3[nH]ncc3c2=O)cc1`, for which the inhibition is 0.2%.

`CCOc1ccc(OCCSc2nc3ccccc3n2CC(=O)O)cc1`: the inhibition was 1.7%.

Turning to `O=c1[nH]c(/C=C\c2cccc(C(F)(F)F)c2)nc(O)c1[N+](=O)[O-]`, the inhibition was -0.63%.

In the case of `CN(CC(=O)Nc1cccc(F)c1)CC(=O)Nc1cccc([N+](=O)[O-])c1`, the inhibition was 0.23%.

For `Cc1cccc2c1N(CC(=O)OC(C)C)C(=O)C2=O`, the inhibition is 4.13%.

`CCOC(CNC(=O)C(=O)NCC(c1ccco1)N1CCN(c2ccc(OC)cc2)CC1)OCC` (stereo not drawn): the inhibition was -3.43%.

Turning to `CCCCCCCCCCCCN1C(=O)CSC1c1cccnc1` (stereo not drawn), the inhibition is 0.63%.

Consider `CC1(C)N=C(c2ccccn2)C(C)(C)N1O`, for which the inhibition is -1.96%.

As to `O=C(NCCCN1CCOCC1)C1CCCN(S(=O)(=O)N2CCCCC2)C1` (stereo not drawn), the inhibition was 0.26%.

`Cc1cc(C)nc(NS(=O)(=O)c2ccc(N/C=C\C(=O)c3cccs3)cc2)n1`: the inhibition was 6.43%.

With `CCc1nnc(NC(=O)[C@@H](NC(=O)c2cccc(C)c2)C(C)C)s1`, the inhibition is 4.69%.

For the compound `Cc1ccc2cccc(OCCCOc3ccccc3CO)c2n1`, the inhibition was -3.15%.

For the compound `CCNS(=O)(=O)c1ccc(CCC(=O)N2CCN(c3cc(Cl)ccc3C)CC2)cc1`, the inhibition was 0.81%.

On to `CC(=O)N1CCSc2ccc(S(=O)(=O)N3CCC(C)CC3)cc21`, for which the inhibition is 0.66%.

Turning to `Cc1cc(CNCc2c(C(=O)N(C)Cc3ccccc3)nc3ccccn23)nn1C`, the inhibition is -0.39%.

Regarding `COc1ccc(C(CNC(=O)c2cc3c(s2)CCCC3)N2CCOCC2)cc1` (stereo not drawn), the inhibition was 0.58%.

As to `COc1ccc(N(Cc2ccc(N(C)C)cc2)C(=O)c2ccc(S(C)(=O)=O)cc2)cc1`, the inhibition is 0.16%.

Consider `CCOC(=O)C1CCCN(CCSc2ccc(C)cc2)C1` (stereo not drawn), for which the inhibition was -2.08%.

With `CC(=O)c1cnc(Nc2nc(C)c3cc(C)ccc3n2)nc1C`, the inhibition was 2.54%.

Consider `COc1ccc(C(=O)NCCSc2ccccc2C)cc1`, for which the inhibition is 6.37%.

As for `COc1cccc(CN(C)CC(O)COC(c2ccccc2)c2ccccc2C)c1` (stereo not drawn), the inhibition is -1.74%.

`CC(c1cccnc1)N(CCN(C)C)C(=O)Nc1ccc(Cl)c(Cl)c1` (stereo not drawn): the inhibition is 2.29%.

Consider `CC(C)c1c(C(=O)N/N=C/c2ccc(-c3ccccc3)cc2)nnn1-c1nonc1N`, for which the inhibition is 1.56%.

Regarding `Cc1ccc(OCC(=O)Nc2ccc(C(=O)O)cc2NC(=O)COc2ccc(C)c(C)c2)cc1C`, the inhibition was 14.3% (active).

Turning to `CCOC(=O)c1cccc(NC(=O)C2CCN(c3ncnc4c3nc3n4CCCCC3)CC2)c1`, the inhibition is 6.86%.

The values above are taken from PubChem BioAssay AID1706 (The Scripps Research Institute Molecular Screening Center, 2009).
